Screening results from PubChem BioAssay.
Hits are enriched below; roughly 11% of the tested compounds scored in any of these assays.
G9a block = qHTS Assay for Inhibitors of Histone Lysine Methyltransferase G9a; 8.8% of 350,000 active; G9a H3K9 monomethylation, AlphaScreen, 2 h; Potency, µM (highest dose often 102 µM), for inactives: at the top dose activity, negative = inhibition, actives largely listed as inhibitors; note: potency is the fitted concentration of half-maximal effect; nearly all actives have a fitted effect of over 75% in size
Target sequence (Q96KQ7 913-1193 limits assumed): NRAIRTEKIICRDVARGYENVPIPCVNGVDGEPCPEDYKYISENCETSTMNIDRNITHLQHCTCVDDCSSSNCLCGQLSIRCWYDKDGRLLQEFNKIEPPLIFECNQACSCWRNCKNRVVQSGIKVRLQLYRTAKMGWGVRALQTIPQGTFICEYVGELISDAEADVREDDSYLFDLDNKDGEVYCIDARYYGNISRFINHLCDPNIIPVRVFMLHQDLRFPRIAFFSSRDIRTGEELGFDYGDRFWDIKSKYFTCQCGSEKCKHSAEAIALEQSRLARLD
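Readings reflect AlphaScreen signal from monomethyl-H3K9 antibody detection. HMT at 20 nM; substrate b-H3K9 500 nM; cofactor SAM 20 uM; 2 h RT reaction; compounds tested as titrations in qHTS with 15 min preincubation.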
Tau FP inhib = qHTS for Inhibitors of Tau Fibril Formation, Fluorescence Polarization. K18 P301L tau heparin fibrillization, Alexa594 FP, 6 h. Potency, µM (titrated, usually from 57.7 µM), without a hit: at the highest dose activity, negative = inhibition, actives largely listed as inhibitors. 0.39% of 280,000 active. AID 1468, 2008; note: potency is the fitted concentration of half-maximal effect; nearly all actives have a fitted effect of over 55% in size
Target sequence (P10636 561-689 P618L limits assumed): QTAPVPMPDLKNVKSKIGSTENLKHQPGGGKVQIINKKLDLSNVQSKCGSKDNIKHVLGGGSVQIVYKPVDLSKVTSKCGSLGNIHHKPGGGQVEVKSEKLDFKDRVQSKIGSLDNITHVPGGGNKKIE
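Recombinant K18 P301L […], labeled with Alexa 594 at 0.24 uM over 15 uM unlabeled; heparin inducer 20 uM final; 37 C, 6 hr; FP endpoint.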
Sfp inh = qHTS Assay for Inhibitors of Bacillus subtilis Sfp phosphopantetheinyl transferase (PPTase). Biochemical Sfp PPTase activity, qHTS. Potency, µM, for the others: largest response in the series, negative = inhibition, most hits filed as inhibitors. 3.5% of 310,000 active. AID 1490, 2009;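 note: the enzyme is Sfp with the accession as filed and its product quenches rhodamine fluorescence; potency is the fitted concentration of half-maximal effect; 0% = enzyme reaction without inhibitor and -100% = no enzyme wells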
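Step 1, compound plus 15 nM Sfp-PPTase, 15 min, room temperature. Step 2, add rhodamine-CoA (5 uM) and BHQ-2-YbbR (12.5 uM). Step 3, read 525/598 nm fluorescence at 0 and 30 min.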
FBPA coupling cs = qHTS Assay for Inhibitors of Fructose-1,6-bisphosphate Aldolase from Giardia Lamblia: Coupling assay counterscreen. coupling enzyme system counterscreen, AmpLite Red fluorescence. activity change, negative = inhibition, % at 58.2 µM, hits read low. 0.67% of 290,000 active. AID 2472, 2010; in the data active = activity change below about -30%
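Compounds tested against the coupling enzymes alone at 57.5 uM final; readout was AmpLite Red fluorescence (525/598 nm) after 20 min at RT.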
Tau fluor counter = Counterscreen qHTS for Inhibitors of Tau Fibril Formation, Fluorescence Polarization | tau K18 P301L Alexa594 fluorescence, heparin fibrillization | Potency, µM (doses to about 57.7 µM), inactives show at the highest dose activity change, negative = decrease | 0.93% of 280,000 active | AID 1463, 2008; note: potency is the fitted concentration of half-maximal effect; nearly all actives have a fitted effect of over 55% in size
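Human tau K18 P301L (15 uM unlabeled, 0.24 uM Alexa 594-labeled) in 100 mM sodium acetate pH 7 with 20 uM heparin, 6 hr at 37 C. ThT 30 uM added, 1 hr ambient; Alexa 594 FP and total fluorescence read at 555/632 nm.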
Tau fibril ThT = qHTS for Inhibitors of Tau Fibril Formation, Thioflavin T Binding; Microtubule-associated protein tau (Homo sapiens), P10636; recombinant tau K18 P301L (four-repeat tau fragment), heparin-induced fibrillization, ThT fluorescence; Potency, µM (titrated, usually from 57.4 µM), for the others: top-dose activity, negative = inhibition, usual class: inhibitors; 2.1% of 270,000 active; AID 1460, 2008; note: potency is the fitted concentration of half-maximal effect; nearly all actives have a fitted effect of over 55% in size
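Aggregation was driven by heparin (20 uM final) acting on recombinant tau […] bearing P301L in 100 mM sodium acetate pH 7; fibrils were detected with Thioflavin T.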
* marks the source's active call; other numbers are inactive results; ? = inconclusive; nt = no result given; ! = not active in a repeat; [ ] = dose if it differs, or a comment. Unless noted, calls come from the whole dose curve; as a rule, active = well fitted curve in the direction sought with a large enough effect; inconclusive = small, poorly fitted or top-dose-only effect, or another doubt; inactive = no such curve, though single readings can be large; an effect the other way counts as inactive or inconclusive. Unless noted, % is set by controls: 0 for no effect and ±100 for the full control effect.

SMILES	G9a block	Tau FP inhib	Sfp inh	FBPA coupling cs	Tau fluor counter	Tau fibril ThT
CC1CCCC/C1=N\NC(=S)Nc1cccnc1 (centres undefined)	3.16µM*	-6.8%	20µM*	-5.2	-13.4%	?
CN(C)c1ccc(-c2nn3c(-c4ccc(Cl)cc4Cl)nnc3s2)cc1	14.1µM*	5.2%	0.8%	1.3	5.5%	-2.2%
Cc1ccc(S(=O)(=O)CCC(=O)OCC(=O)Nc2cc(F)ccc2C)cc1	17.6%[2.33 µM]	nt	nt	nt	nt	nt
CC(=O)c1cccc(OCC(=O)c2cc(C)n(-c3cc(C)on3)c2C)c1	50.1µM*	0.5%	-7.8%	-33.5*	-6.5%	-11.0%
Cc1cc(Br)cc2c1NC(=O)C2(O)CC(=O)c1ccco1 (centres undefined)	5.9%	1.2%	-22.0%	-24.9	-5.6%	-4.5%
Cc1ccc2c(c1)NC(=O)C(CC(=O)NCCN(C)C)O2 (centres undefined)	44.7µM*	0.0%	-20.8%	1.7	-6.9%	-15.2%
Cc1cc(N2CCN(C)CC2)ccc1NC(=O)c1ccc(-c2ccc(Cl)cc2)o1	31.6µM*	nt	nt	nt	nt	nt
CCOc1ccccc1-c1n[nH]c(=S)o1	1.78µM*	-5.2%	-7.9%	2.2	-6.0%	-12.7%
CCOc1ccc(C2C=C(c3ccc(C)cc3)Nc3nnnn32)cc1 (centres undefined)	50.1µM*	3.5%	-10.5%	3.5	-17.4%	-13.0%
Cc1nn2c(=O)cc(COC(=O)c3cccc(NC(=O)c4ccc(F)cc4)c3)nc2s1	1.2%[59 µM]	-1.9%	nt	nt	-5.9%	?
CC(=O)Nc1nnc2n1CCS2	14.1µM*	-3.9%	nt	nt	5.2%	1.3%
COCCn1c(-c2ccc(-c3ccccc3Cl)o2)nc2c1c(=O)[nH]c(=O)n2CC(C)C	22.4µM*	-2.1%	17.8µM*	0.8	-9.2%	-8.0%
CCCCN1CC(c2nc3ccccc3n2CCCCOc2cc(C)ccc2C)CC1=O (centres undefined)	-12.8%[59 µM]	-0.8%	nt	nt	3.1%	5.1%
N#CCCCN1C(=O)C(=C(C#N)C#N)c2ccccc21	?	?	-18.2%	-35.2*	?	31.6µM*
c1cncc(-c2cncnc2NCc2cccs2)c1	-39.2%[0.501 µM]	nt	-3.2%	6.2	nt	nt
O=C1NCCC/C1=N\Nc1ccc(Br)cc1	50.1µM*	-5.6%	16.4%	0.8	-18.8%	-17.6%
O=C(NCc1ccc2c(c1)OCO2)c1cc(S(=O)(=O)N2CCCCC2)ccc1F	31.2%[59 µM]	0.1%	3.6%	-0.5	-11.6%	-1.4%
O=S(=O)(c1ccc(OCc2nc3ccccc3s2)c(Cl)c1)N1CCOCC1	50.1µM*	9.1%	3.6%	-2.7	-24.7%	-11.3%
O=C(CCc1nc(-c2ccccc2F)no1)Nc1cccc(C(F)(F)F)c1	10.4%[59 µM]	?	nt	nt	?	-7.5%
CC1CCN(c2ccc(/C=C(\C#N)c3nn(-c4ccccc4)c(N)c3C#N)cc2[N+](=O)[O-])CC1	22.1%[59 µM]	-8.6%	16.3%	-0.4	?	?
CN(CCOc1ccc(F)cc1)Cc1ccccc1	10µM*	nt	-12.3%	-1.6	nt	nt
CCOC(=O)Cc1csc(NC(=O)c2ccc(N3CCOCC3)cc2[N+](=O)[O-])n1	-7.4%[12.7 µM]	nt	nt	nt	nt	nt
CCOC(=O)CSc1nnc(CNC(=O)c2ccc([N+](=O)[O-])cc2)n1C	-5.0%	9.6%	20.0%	-0.9	3.1%	-8.2%
O=C(Nc1nnc(S(=O)(=O)N2CCCC2)s1)c1ccccc1Cl	?	9.9%	13.3%	1.0	?	3.55µM*
CCOc1cc(C(=S)N2CCOCC2)cc(Br)c1OS(=O)(=O)c1ccccc1	28.2µM*	nt	79.4µM*	-3.1	nt	nt
SMILES	G9a block	Tau FP inhib	Sfp inh	FBPA coupling cs	Tau fluor counter	Tau fibril ThT
CC(C)Cn1cc(NC(=O)N2CCN(c3ccccc3F)CC2)c2ccccc2c1=O	-8.5%[59 µM]	-7.1%	nt	nt	-5.4%	?
O=[N+]([O-])c1cccc(/C=N/n2cnnc2)c1	nt	3.3%	4.4%	0.0	-8.8%	-10.4%
C=CCn1c(-c2ccc(S(=O)(=O)N3CCOCC3)cc2)csc1=Nc1ccccc1	7.3%[0.501 µM]	4.2%	-24.6%	3.6	?	?
Cc1nn(-c2ccccc2)c(N)c1N=O	11.2%	0.6%	5.4%	-0.9	0.3%	-2.8%
CN(Cc1ccccc1)C(=S)NC(=O)C1CCCCC1	-44.7%	-0.4%	0.1%	4.6	0.5%	6.4%
COc1ccc(/C=C2\CCn3c2nc2cc(C(=O)O)ccc2c3=O)cc1OC	44.7µM*	-10.9%	3.7%	-5.9	-8.3%	?
CCC(=O)Nc1cc(C)c(NC(=O)C23CC4CC(CC(C4)C2)C3)cn1	1.12µM*	6.6%	-13.3%	-8.5	1.2%	0.0%
O=C(NCCSc1ccccc1)c1cccnc1	?	-6.5%	-9.4%	-0.4	2.8%	0.9%
CCc1ccc(NC(=O)C2CCN(c3ccc(Sc4ccc(C)cc4)nn3)CC2)cc1	-1.6%[59 µM]	-7.2%	nt	nt	-1.5%	1.1%
CC(=O)O[C@H]1CC[C@]2(C)[C@H]3CC=C4[C@@H]5[C@@H](C)[C@H](C)CC[C@]5(C(=O)O)CC[C@@]4(C)[C@]3(C)CC[C@H]2C1(C)C	22.2%[59 µM]	3.0%	9.6%	5.6	1.4%	-7.0%
O=C(NCc1ccc2c(c1)OCO2)c1nc(S(=O)(=O)Cc2ccccc2F)ncc1Cl	17.8µM*	nt	25.1µM*	2.1	nt	nt
O=C(CSc1nnc(NC(=O)C2CC(=O)N(c3ccccc3)C2)s1)NC1CCCC1 (centres undefined)	0.9%	nt	9.1%	0.4	nt	nt
Clc1cccc(CN2CCc3c([nH]c4ccccc34)C2)c1	nt	nt	?	-6.1	nt	nt
CN(C)S(=O)(=O)c1cccc(C(=O)Nc2ccc(N3CCOCC3)cc2)c1	?	4.5%	4.0%	-6.5	-13.5%	?
COc1ccc(-c2csc(-c3cccnc3)n2)cc1C	7.1%[0.501 µM]	4.9%	50.1µM*	-2.8	-22.4%	?
COc1ccc(N(C(C)C(=O)N(C)Cc2ccccc2)S(C)(=O)=O)cc1 (centres undefined)	-7.7%	nt	-0.4%	0.4	nt	nt
Cc1ccc(-c2nn3c(C)nnc3s2)cc1NC(=O)c1ccc(Br)o1	?	-2.8%	-2.8%	3.6	-6.4%	-16.2%
CCOc1ccc(CCNC(=O)Cn2nc(CC)n3c(cc4c(OC)cccc43)c2=O)cc1OCC	37.8%[59 µM]	-3.6%	nt	nt	-3.7%	-0.7%
CN(C)CCCN(C(=O)c1ccc(S(=O)(=O)N2CCCC2)cc1)c1nc2ccc(Br)cc2s1	50.1µM*	nt	-13.4%	nt	nt	nt
